# Experimental data taken from the supplement of paper PMC4466140.
# What was measured:
# Experiment in all cases: SPOT peptide array binding signal intensity (averaged, normalized) (arbitrary units (background-subtracted, floor 0; scale differs between SH3 domains)); higher = stronger binding of the SH3 domain to the peptide
# SpBzz1-D2 = biological target: SpBzz1-D2
# Method in brief: (§1)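 SH3 domains from four yeast species were expressed as GST fusions in E. coli BL21(DE3) and purified on glutathione Sepharose. Each was incubated at 10 μg/ml overnight at 4°C in TBS-based blocking buffer on cellulose membranes bearing synthetic 15-mer peptides, in which serines replaced cysteines. Bound protein was detected with anti-GST antibody, an HRP anti-mouse secondary and luminol, then imaged and quantified with Genespotter. The binding signal is the normalized, background-subtracted spot intensity averaged over replicates, in arbitrary units that are not the same from one domain to another.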
# SpCyk3 = biological target: SpCyk3
# Method in brief: as §1
# SpHof1 = biological target: SpHof1
# Method in brief: as §1
# SpHof1-2 = biological target: SpHof1-2
# Method in brief: as §1
# SpHof1-3 = biological target: SpHof1-3
# Method in brief: as §1
# SpHse1 = biological target: SpHse1
# Method in brief: as §1
# SpLsb1 = biological target: SpLsb1
# Method in brief: as §1
# SpLsb4 = biological target: SpLsb4
# Method in brief: as §1
# SpMyo1 = biological target: SpMyo1
# Method in brief: as §1
# SpNbp2 = biological target: SpNbp2
# Method in brief: as §1
# SpPex13 = biological target: SpPex13
# Method in brief: as §1
# SpRvs167 = biological target: SpRvs167
# Method in brief: as §1
# SpSla1-D1-D2 = biological target: SpSla1-D1-D2
# Method in brief: as §1
# SpSla1-D3 = biological target: SpSla1-D3
# Method in brief: as §1
# AgAbp1 = biological target: AgAbp1
# Method in brief: as §1
# AgBbc1 = biological target: AgBbc1
# Method in brief: as §1
# AgBem1-D1 = biological target: AgBem1-D1
# Method in brief: as §1
# AgBzz1-D1 = biological target: AgBzz1-D1
# Method in brief: as §1
# AgBzz1-D2 = biological target: AgBzz1-D2
# Method in brief: as §1
# AgCyk3 = biological target: AgCyk3
# Method in brief: as §1
# AgFus1 = biological target: AgFus1
# Method in brief: as §1
# AgHof1 = biological target: AgHof1
# Method in brief: as §1
# AgHse1 = biological target: AgHse1
# Method in brief: as §1
# AgLsb1 = biological target: AgLsb1
# Method in brief: as §1
# AgLsb4 = biological target: AgLsb4
# Method in brief: as §1
# AgMyo5 = biological target: AgMyo5
# Method in brief: as §1
# AgNbp2 = biological target: AgNbp2
# Method in brief: as §1
# AgRvs167 = biological target: AgRvs167
# Method in brief: as §1
# AgSho1 = biological target: AgSho1
# Method in brief: as §1
# AgSla1-D1-D2 = biological target: AgSla1-D1-D2
# Method in brief: as §1
# AgSla1-D3 = biological target: AgSla1-D3
# Method in brief: as §1
# CaAbp1-D1 = biological target: CaAbp1-D1
# Method in brief: as §1
# CaAbp1-D2 = biological target: CaAbp1-D2
# Method in brief: as §1
# CaBbc1 = biological target: CaBbc1
# Method in brief: as §1
# CaBem1-D1 = biological target: CaBem1-D1
# Method in brief: as §1
# CaBzz1-D1 = biological target: CaBzz1-D1
# Method in brief: as §1
# CaBzz1-D2 = biological target: CaBzz1-D2
# Method in brief: as §1
# CaCyk3 = biological target: CaCyk3
# Method in brief: as §1
# CaFus1 = biological target: CaFus1
# Method in brief: as §1
# CaHof1 = biological target: CaHof1
# Method in brief: as §1
# CaHse1 = biological target: CaHse1
# Method in brief: as §1
# CaLsb1 = biological target: CaLsb1
# Method in brief: as §1
# CaLsb4 = biological target: CaLsb4
# Method in brief: as §1
# CaMyo5 = biological target: CaMyo5
# Method in brief: as §1
# CaNbp2 = biological target: CaNbp2
# Method in brief: as §1
# CaRvs167 = biological target: CaRvs167
# Method in brief: as §1
# CaRvs167-3 = biological target: CaRvs167-3
# Method in brief: as §1
# CaSho1 = biological target: CaSho1
# Method in brief: as §1
# CaSla1-D1-D2 = biological target: CaSla1-D1-D2
# Method in brief: as §1
# CaSla1-D3 = biological target: CaSla1-D3
# Method in brief: as §1
# ScAbp1 = biological target: ScAbp1
# Method in brief: as §1
# ScBbc1 = biological target: ScBbc1
# Method in brief: as §1
# ScBem1-D1 = biological target: ScBem1-D1
# Method in brief: as §1
# ScBzz1-D1 = biological target: ScBzz1-D1
# Method in brief: as §1
# ScBzz1-D2 = biological target: ScBzz1-D2
# Method in brief: as §1
# ScCyk3 = biological target: ScCyk3
# Method in brief: as §1
# ScFus1 = biological target: ScFus1
# Method in brief: as §1
# ScHof1 = biological target: ScHof1
# Method in brief: as §1
# ScHse1 = biological target: ScHse1
# Method in brief: as §1
# ScLsb1 = biological target: ScLsb1
# Method in brief: as §1
# ScLsb2 = biological target: ScLsb2
# Method in brief: as §1
# ScLsb3 = biological target: ScLsb3
# Method in brief: as §1
# ScLsb4 = biological target: ScLsb4
# Method in brief: as §1
# ScMyo3 = biological target: ScMyo3
# Method in brief: as §1
# ScMyo5 = biological target: ScMyo5
# Method in brief: as §1
# ScNbp2 = biological target: ScNbp2
# Method in brief: as §1
# ScPex13 = biological target: ScPex13
# Method in brief: as §1
# ScRvs167 = biological target: ScRvs167
# Method in brief: as §1
# ScSho1 = biological target: ScSho1
# Method in brief: as §1
# ScSla1-D1-D2 = biological target: ScSla1-D1-D2
# Method in brief: as §1
# ScSla1-D3 = biological target: ScSla1-D3
# Method in brief: as §1
# SpAbp1-D1 = biological target: SpAbp1-D1
# Method in brief: as §1
# SpBbc1 = biological target: SpBbc1
# Method in brief: as §1
# SpBzz1-D1 = biological target: SpBzz1-D1
# Method in brief: as §1
binder,measurement,setting,value
HKVLRPFLLRRLKKD,SPOT peptide array binding signal intensity,SpBzz1-D2,7.63e-06
same,SPOT peptide array binding signal intensity,SpCyk3,1.5
same,SPOT peptide array binding signal intensity,SpHof1,74.8
same,SPOT peptide array binding signal intensity,SpHof1-2,4
same,SPOT peptide array binding signal intensity,SpHof1-3,1720
same,SPOT peptide array binding signal intensity,SpHse1,2230
same,SPOT peptide array binding signal intensity,SpLsb1,≤ 0
same,SPOT peptide array binding signal intensity,SpLsb4,≤ 0
same,SPOT peptide array binding signal intensity,SpMyo1,2.62
same,SPOT peptide array binding signal intensity,SpNbp2,222
same,SPOT peptide array binding signal intensity,SpPex13,13.5
same,SPOT peptide array binding signal intensity,SpRvs167,0.333
same,SPOT peptide array binding signal intensity,SpSla1-D1-D2,≤ 0
same,SPOT peptide array binding signal intensity,SpSla1-D3,5.5
KKAPPPVVKPKPRNF,SPOT peptide array binding signal intensity,AgAbp1,4680
same,SPOT peptide array binding signal intensity,AgBbc1,58
same,SPOT peptide array binding signal intensity,AgBem1-D1,44.5
same,SPOT peptide array binding signal intensity,AgBzz1-D1,316
same,SPOT peptide array binding signal intensity,AgBzz1-D2,101
same,SPOT peptide array binding signal intensity,AgCyk3,≤ 0
same,SPOT peptide array binding signal intensity,AgFus1,31
same,SPOT peptide array binding signal intensity,AgHof1,63.5
same,SPOT peptide array binding signal intensity,AgHse1,39
same,SPOT peptide array binding signal intensity,AgLsb1,1.75
same,SPOT peptide array binding signal intensity,AgLsb4,12.5
same,SPOT peptide array binding signal intensity,AgMyo5,≤ 0
same,SPOT peptide array binding signal intensity,AgNbp2,45
same,SPOT peptide array binding signal intensity,AgRvs167,6
same,SPOT peptide array binding signal intensity,AgSho1,15
same,SPOT peptide array binding signal intensity,AgSla1-D1-D2,8
same,SPOT peptide array binding signal intensity,AgSla1-D3,32.5
same,SPOT peptide array binding signal intensity,CaAbp1-D1,3270
same,SPOT peptide array binding signal intensity,CaAbp1-D2,6180
same,SPOT peptide array binding signal intensity,CaBbc1,154
same,SPOT peptide array binding signal intensity,CaBem1-D1,15.5
same,SPOT peptide array binding signal intensity,CaBzz1-D1,1220
same,SPOT peptide array binding signal intensity,CaBzz1-D2,2260
same,SPOT peptide array binding signal intensity,CaCyk3,5
same,SPOT peptide array binding signal intensity,CaFus1,45.5
same,SPOT peptide array binding signal intensity,CaHof1,1
same,SPOT peptide array binding signal intensity,CaHse1,1.25
same,SPOT peptide array binding signal intensity,CaLsb1,2.5
same,SPOT peptide array binding signal intensity,CaLsb4,15.5
same,SPOT peptide array binding signal intensity,CaMyo5,1.5
same,SPOT peptide array binding signal intensity,CaNbp2,36.5
same,SPOT peptide array binding signal intensity,CaRvs167,11
same,SPOT peptide array binding signal intensity,CaRvs167-3,8
same,SPOT peptide array binding signal intensity,CaSho1,23
same,SPOT peptide array binding signal intensity,CaSla1-D1-D2,3160
same,SPOT peptide array binding signal intensity,CaSla1-D3,4.75
same,SPOT peptide array binding signal intensity,ScAbp1,7880
same,SPOT peptide array binding signal intensity,ScBbc1,3
same,SPOT peptide array binding signal intensity,ScBem1-D1,6
same,SPOT peptide array binding signal intensity,ScBzz1-D1,178
same,SPOT peptide array binding signal intensity,ScBzz1-D2,60
same,SPOT peptide array binding signal intensity,ScCyk3,7
same,SPOT peptide array binding signal intensity,ScFus1,15
same,SPOT peptide array binding signal intensity,ScHof1,3.5
same,SPOT peptide array binding signal intensity,ScHse1,61
same,SPOT peptide array binding signal intensity,ScLsb1,20.5
same,SPOT peptide array binding signal intensity,ScLsb2,2
same,SPOT peptide array binding signal intensity,ScLsb3,≤ 0
same,SPOT peptide array binding signal intensity,ScLsb4,3.5
same,SPOT peptide array binding signal intensity,ScMyo3,≤ 0
same,SPOT peptide array binding signal intensity,ScMyo5,≤ 0
same,SPOT peptide array binding signal intensity,ScNbp2,32
same,SPOT peptide array binding signal intensity,ScPex13,0.5
same,SPOT peptide array binding signal intensity,ScRvs167,5.17
same,SPOT peptide array binding signal intensity,ScSho1,37.5
same,SPOT peptide array binding signal intensity,ScSla1-D1-D2,3640
same,SPOT peptide array binding signal intensity,ScSla1-D3,17
same,SPOT peptide array binding signal intensity,SpAbp1-D1,2160
same,SPOT peptide array binding signal intensity,SpBbc1,0.75
same,SPOT peptide array binding signal intensity,SpBzz1-D1,318
same,SPOT peptide array binding signal intensity,SpBzz1-D2,0.5
same,SPOT peptide array binding signal intensity,SpCyk3,1
same,SPOT peptide array binding signal intensity,SpHof1,12
same,SPOT peptide array binding signal intensity,SpHof1-2,13.2
same,SPOT peptide array binding signal intensity,SpHof1-3,31
same,SPOT peptide array binding signal intensity,SpHse1,117
same,SPOT peptide array binding signal intensity,SpLsb1,1140
same,SPOT peptide array binding signal intensity,SpLsb4,27
same,SPOT peptide array binding signal intensity,SpMyo1,7
same,SPOT peptide array binding signal intensity,SpNbp2,43
same,SPOT peptide array binding signal intensity,SpPex13,3.5
same,SPOT peptide array binding signal intensity,SpRvs167,≤ 0
same,SPOT peptide array binding signal intensity,SpSla1-D1-D2,5.5
same,SPOT peptide array binding signal intensity,SpSla1-D3,10.5
